Where “and” joins values, the source holds several entries; their conditions need not be identical. Identical values can stand only once. Some compounds were tested as several samples or in several runs, with calls that do not always agree. Calls of active or inactive are those of the source. Entries that show only a call come without a potency. Calls come from the whole dose curve; as a rule, active = well fitted activation curve with a large enough effect in the repeat runs; inconclusive = weak or mixed curves; inactive = flat fitted curve, though single readings scatter.
Potency is the fitted concentration of half-maximal effect.

The nature of this test: A CellTox Green Cytotoxicity Assay to monitor cytotoxicity in HepG2 cells - 0 hour (AID 1224882). Note: nearly all actives have a fitted effect of over 35% in size. To be noted: CellTox Green fluorescence; series mostly up to 76.8 µM. From the text:
National Center for Advancing Translational Sciences [NCATS]
NIH Chemical Genomics Center [NCGC]
U.S. Environmental Protection Agency [EPA]
National Institutes of Environmental Health Sciences [NIEHS]
National Toxicology Program [NTP]
Cell-based models are critical for drug discovery. Determining the natural cytotoxic effects resulting from test compounds is an essential research activity. A CellTox Green Cytotoxicity Assay to monitor cytotoxicity in real time of continues cell culture during 40 hours of the compound treatment was used to screen Tox21 10K library compounds in HepG2 cells. CellTox Green Cytotoxicity Assay is a nonlytic, homogeneous, biofluorescent method to measure cytotoxicity in cell culture after experimental manipulation. The assay system uses a proprietary asymmetric cyanine dye that is excluded from viable cells but preferentially stains the dead cell's DNA. […] Viable cells produce no appreciable increases in fluorescence. Therefore, the fluorescence signal produced by the binding interaction with dead cell DNA is proportional to cytotoxicity.
The mixture of HepG2 cell suspension and reagents were dispensed at 600cells/6 ul/well in 1536-well tissue culture treated black solid bottom plates using a Multidrop dispenser. After the assay plates were incubated at a 37 C/5% CO2 incubator for 5 hours, 23 nL of compounds dissolved in DMSO, positive and negative controls was transferred to the assay plate by a pintool work station. The plates were incubated at 37 C for 40 hours. The fluorescence intensity were measured at 0h, 8h, 16h, 24h, 32h and 40h time points using ViewLux plate reader during compound treatment.
For the molecule `[O-][Cl+2]([O-])O`, the Potency result was “inactive”.
For the molecule `CCCN(CCC)N=O`, the Potency entry is “inactive”.
Then `ClCCBr`, with “inactive”; and `C#CCN(C)[C@H](C)Cc1ccccc1`, with “inactive”; and `C[C@]12CC[C@H]3[C@@H](CC[C@@]45O[C@@H]4C(O)=C(C#N)C[C@]35C)[C@@H]1CC[C@@H]2O`, with “inactive”.
Take `CCOP(OCC)OCC`: the Potency entry is “inactive”.
The result for `Cc1cc(-c2cc(C)c(N)c(C)c2)cc(C)c1N` reads “inactive”; that for `C1CC2OC2CC1C1CO1` (stereo not given), “inactive”; that for `Cc1[nH]c(=O)n(C(C)(C)C)c(=O)c1Cl`, “inactive”.
Take `COCCl`: the Potency entry was “inactive”.
For `[N-]=[N+]=[N-]`, the Potency result was “inactive”.
Regarding `CC(C)C1(C)N=C(c2nc3ccccc3cc2C(=O)O)NC1=O` (stereo not given), the Potency entry is “inactive”.
With `CC(C)NC(=O)N1CC(=O)N(c2cc(Cl)cc(Cl)c2)C1=O`, the Potency entry was “inactive”.
Consider `CC(C)=C[C@@H]1[C@@H](C(=O)OCc2coc(Cc3ccccc3)c2)C1(C)C`, for which the Potency entry was “inactive”.
On to `O=NN1CCCC1`, for which the Potency result was “inactive”.
`COC(=O)NC(=S)Nc1ccccc1NC(=S)NC(=O)OC`: the Potency result is “inactive”.
Regarding `c1ccc2c(c1)oc1ccccc12`, the Potency result is “inactive”.
With `CN(C)[C@@H]1C(=O)C(C(N)=O)=C(O)[C@@]2(O)C(=O)C3=C(O)c4c(O)cccc4[C@@](C)(O)[C@H]3C[C@@H]12`, the Potency entry is “inactive”.
Take `CCOP(=S)(OCC)SCCSCC`: the Potency result was “inactive”.
As for `CCOC(=O)c1ccccc1C(=O)OCC`, the Potency entry was “inactive”.
Turning to `O=c1[nH]c2ccccc2c(=O)o1`, the Potency entry is “inactive”.
Then `c1ccc2c(c1)Oc1ccccc1O2`, with “inactive”; and `O=[N+]([O-])c1ccc(Oc2ccc(Cl)cc2Cl)cc1`, with “inactive”.
As for `CC(Br)C(=O)O` (stereo not given), the Potency result was “inactive”.
Turning to `C=CCO`, the Potency entry was “inactive and 38.9 µM (active)”.
On to `Cn1cc(-c2ccccc2)c(=O)c(-c2cccc(C(F)(F)F)c2)c1`, for which the Potency result was “inactive”.
Turning to `CCN(CC)c1ccccc1`, the Potency entry is “inactive”.
For the molecule `CCC[CH2][Sn]([Cl])([Cl])[Cl]`, the Potency result was “inactive”.
For `Cc1cccc([N+](=O)[O-])c1`, the Potency entry was “inactive”.
Regarding `Cc1ccc([N+](=O)[O-])cc1C`, the Potency entry is “inactive”.
Turning to `C#CC(C)(C)NC(=O)c1cc(Cl)cc(Cl)c1`, the Potency entry is “inactive”.
Take `Cc1ccc(N)cc1Cl`: the Potency result is “inactive”.
For `O=NN1CCCCCCC1`, the Potency result was “inactive”.
Regarding `O=S(=O)(c1ccc(O)cc1)c1ccc(O)cc1`, the Potency entry was “inactive”.
With `Nc1ccccc1C(=O)O`, the Potency result is “inactive”.
For `CC(C)(C)OOC(C)(C)C`, the Potency result is “inactive”.
With `O=C(O)c1ccccn1`, the Potency entry is “inactive”.
With `CN(C)CCO`, the Potency entry is “inactive”.
Then `CCCC1COC(Cn2cncn2)(c2ccc(Cl)cc2Cl)O1` (stereo not given), with “inactive”; and `CC(Oc1ccc(Cl)cc1Cl)C(=O)O` (stereo not given), with “inactive”.

Values taken from PubChem BioAssay (Tox21).
